# From PubChem BioAssay AID434936 (National Center for Advancing Translational Sciences (NCATS), 2010)
# Records with an inconclusive call do not appear. Calls of active or inactive are those of the source. Calls follow the shape of the dose curve; as a rule, active = well fitted curve in either direction with a large enough effect; inconclusive = small, poorly fitted or top-dose-only effect; inactive = flat fitted curve, though single readings scatter.
# Target: Neuropeptide S receptor (Homo sapiens) (UniProt Q6W5P4)
# Test: Confirmation Concentration-Response Assay for Antagonists of the Neuropeptide S Receptor: Robust Characterization of cAMP Signal Transduction
# Conditions: CHO-NPSR cells, NPS-stimulated cAMP TR-FRET; series mostly up to 50.7 µM
# Text: NIH Chemical Genomics Center [NCGC] NIH Molecular Libraries Probe Production centers Network [MLPCN] MLPCN Grant: X01-DA026210-01 Assay Submitter (PI): Heilig, Markus Alexander NCGC Assay Overview: Neuropeptide S receptor (NPSR), previously known as GPR154, is a recently de-orphanized G protein coupled receptor. Its endogenous ligand is the 20 amino acids peptide Neuropeptide S (NPS). […] NPS and its receptor are found in various tissues. Specifically they are highly expressed in brain areas that have been implicated in modulation of arousal, stress and anxiety. Central administration of NPS in mice produces an unusual profile of activity by inducing wakefulness and arousal, while at the same time suppressing anxiety. Therefore, NPSR may represent a novel drug target for the treatment of sleep and anxiety disorders. To identify NPSR antagonists, we developed a cell-based cAMP assay. NPS can stimulate the production of cAMP in Chinese hamster ovary cells stably expressing NPS receptor. This change in intracellular cAMP level can be detected by a homogeneous LANCE cAMP assay based on the TR-FRET (time resolved fluorescence resonance energy transfer) between a europium-labeled cAMP tracer complex and a cAMP-specific antibody labeled with Alexa Fluor 647. The europium-labeled cAMP tracer complex is formed by the tight interaction between Biotin-cAMP (b-cAMP) and streptavidin labeled with Europium-W8044 chelate (Eu-SA). Light pulse at 320 nm excites the europium of the cAMP tracer and the energy emitted is transferred to the Alexa molecule bound to the cAMP antibody, generating a TR-FRET signal at 665 nm. Residual energy from the europium will produce a light at 620 nm. The native unlabeled cAMP from cell lysates competes with the europium-cAMP tracer for antibody binding and reversely reduces the emission signal of Alexa by interrupting FRET between the two labeled molecules. Both emission signals from the FRET donor (620 nm) and the acceptor (665 nm) can be detected by a plate reader in the TRF mode. Expression of result in fluorescence ratio (665 nm/620 nm) helps to normalize differences due to cell density and reagent dispensing. This assay was successfully optimized to a 1536-well plate format. Select compounds from the primary screen (AID 1461) were chosen for confirmation based on potency, efficacy, SAR, and activity across other assays in PubChem and at NCGC. Other compounds are analogs of active compounds from the primary screen. This particular assay uses a high density of sampling across concentration-response space to establish more confidence estimates of potency.
# NCGC Assay Protocol Summary: A Chinese hamster ovary (CHO) cell line stably expressing the NPS receptor (CHO-NPSR) was obtained from Dr. Heilig lab at NIAAA and maintained in F-12 Kaighn's media (Invitrogen, Carlsbad, CA, 21127) supplemented with 10 % FBS, 100 units/ml penicillin, 100 ug/ml streptomycin and 250 ug/ml geneticin at 37C, 5% CO2 in a humidified atmosphere. Before the assay, aliquots of cells were frozen and stored at -135C. The assay was performed in 1536-well format. Data are reported for both the ratio of the two emission wavelengths, and also for the component 'donor' channel, Em2=620. […] IC50 values were determined from concentration-response data modeled with the standard Hill equation. NPS 1536-well assay protocol: (1) Fresh or frozen CHO-NPSR cells were suspended in F-12 Kaighn's media supplemented with 10 % FBS, 100 units/ml penicillin and 100 ug/ml streptomycin. Cells were plated at 4 ul/well (1200 cells) to white, tissue culture treated 1536-well plates, and then cultured at 37C, 5 % CO2 for 16 to 30 hours. (2) Add 23 nl/well of compound in DMSO solution. The final titration for each compound was between 0.6 nM and 46 uM. […]
# Neuropeptide S receptor (Homo sapiens), sequence (Q6W5P4 whole entry, looked up): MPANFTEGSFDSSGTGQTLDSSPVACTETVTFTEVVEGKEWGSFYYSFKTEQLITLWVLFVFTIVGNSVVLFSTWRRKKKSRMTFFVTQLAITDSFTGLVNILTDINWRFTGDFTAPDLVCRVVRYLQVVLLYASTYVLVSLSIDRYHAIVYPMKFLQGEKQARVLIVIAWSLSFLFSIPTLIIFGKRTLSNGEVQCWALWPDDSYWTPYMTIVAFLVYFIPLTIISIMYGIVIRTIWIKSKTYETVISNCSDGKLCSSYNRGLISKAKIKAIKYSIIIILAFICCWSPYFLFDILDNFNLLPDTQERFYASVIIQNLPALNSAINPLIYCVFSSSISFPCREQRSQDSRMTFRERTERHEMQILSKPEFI
row,SMILES,Potency
1,CCOC(=O)CCC(=O)Nc1ncnc2c1C(c1ccccc1)c1c(ccc3ccccc13)O2 (stereo not given),3.45 µM (active)
2,COc1ccc(C2c3c(nc(CCCc4ccccc4)[nH]c3=O)Oc3ccc4ccccc4c32)cc1OC (stereo not given),inactive
3,COc1cccc(C2c3c(ncn(-c4ccccc4Br)c3=N)Oc3ccc4ccccc4c32)c1 (stereo not given),9.72 µM (active)
4,COc1ccc(C2c3c(ncn(CCCc4ccccc4)c3=N)Oc3ccc4ccccc4c32)cc1OC (stereo not given),27.4 µM (active)
5,N=c1c2c(ncn1-c1ccccc1)Oc1ccc3ccccc3c1C2c1ccc2c(c1)OCO2 (stereo not given),3.07 µM (active)
6,N=c1c2c(ccn1CCCc1ccccc1)Oc1ccc3ccccc3c1C2c1ccccc1 (stereo not given),2.74 µM (active)
7,COc1cccc(C2c3c(ncn(-c4ccc(C(C)(C)C)cc4)c3=N)Oc3ccc4ccccc4c32)c1 (stereo not given),12.2 µM (active)
8,COc1cccc(C2C(C#N)=C(NC(=O)CCc3ccccc3)Oc3ccc4ccccc4c32)c1 (stereo not given),inactive
9,COc1cccc(C2c3c(ncn(-c4ccccc4C)c3=N)Oc3ccc4ccccc4c32)c1 (stereo not given),6.88 µM (active)
10,N=c1c2c(ccn1CCc1ccccc1)Oc1ccc3ccccc3c1C2c1ccccc1 (stereo not given),3.87 µM (active)
11,COc1ccc(C2c3c(ncn(Cc4ccccc4)c3=N)Oc3ccc4ccccc4c32)cc1OC (stereo not given),13.7 µM (active)
12,COc1cccc(C2c3c(ncn(-c4ccccc4SC)c3=N)Oc3ccc4ccccc4c32)c1 (stereo not given),4.87 µM (active)
13,CCOC(=O)c1ccc(-n2cnc3c(c2=N)C(c2cccc(OC)c2)c2c(ccc4ccccc24)O3)cc1 (stereo not given),10.9 µM (active)
14,N=c1c2c(ncn1-c1ccccc1)Oc1ccc3ccccc3c1C2c1ccc2c(c1)OCCO2 (stereo not given),2.18 µM (active)
15,COc1cccc(C2c3c(ncn(-c4cccc(Br)c4)c3=N)Oc3ccc4ccccc4c32)c1 (stereo not given),12.2 µM (active)
16,COc1ccc(-n2cnc3c(c2=N)C(c2cccc(OC)c2)c2c(ccc4ccccc24)O3)cc1 (stereo not given),6.88 µM (active)
17,O=C(Cc1ccccc1)Nc1ncnc2c1C(c1ccccc1)c1c(ccc3ccccc13)O2 (stereo not given),2.74 µM (active)
18,COc1cccc(C2c3c(ncn(-c4ccc(C)cc4)c3=N)Oc3ccc4ccccc4c32)c1 (stereo not given),8.67 µM (active)
19,COc1cccc(C2c3c(ncn(-c4ccccc4)c3=N)Oc3ccc4ccccc4c32)c1OC (stereo not given),4.34 µM (active)
20,COc1ccc(C2c3ccc4ccccc4c3Oc3ncn(CCN4CCOCC4)c(=N)c32)cc1OC (stereo not given),30.7 µM (active)

row,SMILES,Potency
1,N#CC1=C(NC=NCc2ccccc2)Oc2ccc3ccccc3c2C1c1ccccc1 (stereo not given),1.37 µM (active)
2,COc1cccc(C2c3c(ncn(-c4ccccc4-c4ccccc4)c3=N)Oc3ccc4ccccc4c32)c1 (stereo not given),15.4 µM (active)
3,COc1ccc(C2c3c(N)nc(CCc4ccccc4)nc3Oc3ccc4ccccc4c32)cc1OC (stereo not given),24.4 µM (active)
4,COc1cccc(C2c3c(ncn(-c4ccc(Br)cc4)c3=N)Oc3ccc4ccccc4c32)c1 (stereo not given),12.2 µM (active)
5,COc1cccc(C2c3c(ncn(-c4ccccc4OC)c3=N)Oc3ccc4ccccc4c32)c1 (stereo not given),4.34 µM (active)
6,Cc1c(C(O)(c2ccccc2)c2ccccc2)[n+]2ccccc2n1C,inactive
7,COc1cccc(C2c3c(ncn(CCCN4CCOCC4)c3=N)Oc3ccc4ccccc4c32)c1 (stereo not given),4.87 µM (active)
8,COc1cccc(C2c3c(ncn(-c4ccccc4Cl)c3=N)Oc3ccc4ccccc4c32)c1 (stereo not given),8.67 µM (active)
9,COc1cccc(C2c3c(ncn(-c4cccc(F)c4)c3=N)Oc3ccc4ccccc4c32)c1 (stereo not given),3.87 µM (active)
10,COc1cccc(C2c3c(ncn(Cc4cccs4)c3=N)Oc3ccc4ccccc4c32)c1 (stereo not given),12.2 µM (active)
11,COc1ccc(C2c3c(nc(CCc4ccccc4)[nH]c3=O)Oc3ccc4ccccc4c32)cc1OC (stereo not given),inactive
12,COc1cccc(C2c3c(ncn(-c4ccc(NC(C)=O)cc4)c3=N)Oc3ccc4ccccc4c32)c1 (stereo not given),12.2 µM (active)
13,N=c1c2c(ccn1-c1ccccc1)Oc1ccc3ccccc3c1C2c1ccccc1 (stereo not given),1.09 µM (active)
14,COc1cccc(C2c3c(ncn(-c4cccc(C#N)c4)c3=N)Oc3ccc4ccccc4c32)c1 (stereo not given),13.7 µM (active)
15,COc1cccc(C2c3c(ncn(-c4ccc(-c5ccccc5)cc4)c3=N)Oc3ccc4ccccc4c32)c1 (stereo not given),inactive
16,COc1cccc(C2c3c(ncn(CCN4CCOCC4)c3=N)Oc3ccc4ccccc4c32)c1 (stereo not given),12.2 µM (active)
17,N=c1c2c(ccn1Cc1ccccc1)Oc1ccc3ccccc3c1C2c1ccccc1 (stereo not given),2.18 µM (active)
18,COc1cccc(C2c3c(ncn(-c4ccncc4)c3=N)Oc3ccc4ccccc4c32)c1 (stereo not given),13.7 µM (active)
19,Cc1nc2ccccn2c1P(=O)(c1ccccc1)c1ccccc1,inactive
20,COc1ccc(C2c3ccccc3Oc3ncn(CCN4CCOCC4)c(=N)c32)cc1OC (stereo not given),4.87 µM (active)
